Bioassay records as filed in PubChem.
Only some compounds are listed: those with a hit (about 4.6% of all), similar ones and a draw of the others.
MARV entry inh: inhibitors of Marburg virus binding or cell entry | Potency, µM (doses to about 37.8 µM), without a hit: at the highest dose activity change, negative = inhibition, most hits filed as inhibitors | Marburg virus pseudotyped entry inhibition, cell reporter | 300,000 compounds, 1.8% hits | AID 540276; calls by dose curve; tested in HEK293 cells
HCV inh: inhibitors of hepatitis C virus infection; AID 651820; 340,000 compounds, 3.4% hits; Huh7.5.1 HCVcc-Cre infection, luciferase reporter, 44 h; Potency, µM (titrated, usually from 41.8 µM), for inactives: at the top dose activity change, negative = inhibition, hits mostly inhibitors; active = well fitted inhibition curve with a large enough effect; inconclusive = small, poorly fitted or top-dose-only effect, or another doubt; inactive = no such curve, though single readings can be large or run the other way
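Cells (1,000/well) were plated 4 h before compound, then infected with HCVcc-Cre virus (~0.5 moi). After 44 h further culture, infection was read as luciferase luminescence following a 15 min substrate incubation at room temperature.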
Vaccinia Venus: vaccinia inhibition (Venus reporter) | Vaccinia virus Venus reporter expression, fluorescence | Potency, µM (top dose mostly 36.5 µM), for inactives: at the top dose activity change, negative = inhibition, hits mostly inhibitors | 330,000 compounds, 0.46% hits | AID 720580; calls by dose curve; tested in A549 cells; note: nearly all actives have a fitted effect of over 30% in size
Vaccinia mCherry: inhibitors of vaccinia virus infection (mCherry reporter signal); 310,000 compounds, 0.63% hits; AID 720579; Potency, µM (highest dose often 36.5 µM), inactives show top-dose activity change, negative = inhibition, actives largely listed as inhibitors; Vaccinia virus mCherry reporter infection, fluorescence; calls by dose curve; tested in A549 cells; note: nearly all actives have a fitted effect of over 35% in size
Lassa entry inh: blocks Lassa virus binding to or entry into cells; Lassa virus pseudotype entry inhibition, cell reporter; Potency, µM (series often up to 37.9 µM), inactives show top-dose activity change, negative = inhibition, most hits filed as inhibitors; 300,000 compounds, 1.2% hits; AID 540256; calls by dose curve; tested in HEK293 cells; note: nearly all actives have a fitted effect of over 50% in size
Numbers without * were called inactive; i = inactive; ? = inconclusive; / = not tested or not shown; ! = not confirmed by another sample; [ ] = another dose, or the depositor's remark. % is set by controls: 0 for no effect and ±100 for the full control effect; potency is the fitted concentration of half-maximal effect.

SMILES | MARV entry inh | HCV inh | Vaccinia Venus | Vaccinia mCherry | Lassa entry inh
CC(=O)Nc1ccc(S(=O)(=O)N2CCCc3ccccc32)cc1 | ? | 13µM* | -28% | ? | ?
Cn1c(-c2ccccc2)cc2c3no[n+]([O-])c3ccc21 | 3.5µM* | 2.5µM* | ? | -13%[1.46 µM] | 4.5µM*
CCOC(=O)N/N=C1\C[C@@H](O)[C@@H](O)[C@@H]2[C@@H]3C(=O)N(Cc4ccc5c(c4)OCO5)C(=O)[C@@H]3CC[C@@H]12 | -22%[14.2 µM] | / | / | / | /
COc1ccccc1Nc1nc(-c2ccccc2O)nc2ccccc12 | -9%[46.1 µM] | 4µM* | -9% | i | 8%[46.1 µM]
Cc1cnc(-n2ncc(C(=O)NCCN3CCOCC3)c2C(C)C)nc1-c1ccc(F)cc1 | / | / | -2% | -3% | /
Cc1ccc2c(c1)NC(=O)CC(c1ccccc1)=N2 | -27% | 3.2µM* | -8% | -12% | 24%
CN(C)CCCNc1c2c(nc3cc(-c4cccc(F)c4)nn13)CCC2 | / | 4% | / | / | /
Nc1ccc2nc(-c3cc(Cl)c(N)c(Cl)c3)[nH]c2c1 | ? | 11µM* | / | / | 7%
COc1cc(NC(=O)c2cc3cc4ccc(OC)c(Cl)c4nc3s2)cc(OC)c1 | / | / | -7% | -4% | -16%[46.1 µM]
CC(=O)O[C@@]12CO[C@@H]1C[C@H](O)[C@@]1(C)C(=O)[C@H](O)C3=C(C)[C@@H](OC(=O)[C@H](O)[C@@H](NC(=O)OC(C)(C)C)c4ccccc4)C[C@@](O)([C@@H](OC(=O)c4ccccc4)[C@H]21)C3(C)C | / | / | ? | i | /
COC(=O)c1ccc(Cn2cnc3c(sc4nc(N5CCOCC5)c5c(c43)CCCC5)c2=O)o1 | ? | 11µM*! | -4% | ? | ?
N/C(=N\OC(=O)COc1ccc(Cl)cc1Cl)c1ccccn1 | / | -18% | -5% | -8% | /
COc1ccc(Cl)cc1C(=O)Nc1ccc(NC(=O)C(C)C)cc1 | -17%[46.1 µM] | 4µM* | -16% | -14% | ?
CCCCN(CC)CCCNC(=S)Nc1ccc2nc(N3CCN(CC)CC3)cc(C)c2c1 | 3.5µM* | ? | -17% | -19% | ?
CCOC(=O)c1ccc(CN(Cc2ccc(F)cc2)S(=O)(=O)c2ccc(F)c(C(=O)Nc3ccc(Cl)cc3F)c2)cc1 | / | / | -14% | -11% | 28%[46.1 µM]
O=C(CCCCC(=O)NN=Cc1ccccc1O)NN=Cc1ccccc1O | ? | ? | -13% | 3.2µM* | ?
CCn1c(=O)cc(C(=O)OC)sc1=Nc1ccc(F)c(F)c1 | / | 13µM* | -9% | ? | /
COc1ccccc1NCC(=O)N/N=C/c1c(O)ccc2ccccc12 | / | 2.8µM* | / | / | /
CCCCC(=O)NC(c1ccc(N(C)C)cc1)c1ccc2cccnc2c1O (configuration not stated) | ? | 4µM* | -27% | 1.3µM* | ?
CCN1CCc2nc3sc(C(=O)N4CCc5ccccc5C4)c(N)c3cc2C1 | ? | ? | 4% | ? | 1%[46.1 µM]
Cc1nn(-c2ccccc2)c(C)c1C(=O)OCC(=O)Nc1ccccc1 | 3% | ? | -17% | 0% | -17%
CCc1cc(=O)oc2c3c(cc(OCC(=O)NCc4ccco4)c12)OC(C)(C)CC3 | / | 1.3µM* | 2% | -7% | /
O=C(CSc1ccccc1C(=O)NCc1ccccc1)NC12CC3CC(CC(C3)C1)C2 | ? | -25% | ? | ? | 10µM*
COc1ccc(C)cc1Cn1nnc2ccccc21 | / | 1% | -14% | -7% | /
O=C1NCN(c2ccccc2)C12CCNCC2 | 0% | 6% | / | / | 0%
O=C(N/N=C/c1ccccc1F)c1cc2c(ccc3ccccc32)o1 | / | -12% | / | / | /
CCOC(=O)c1c(NC(=O)C2CCCN(S(=O)(=O)c3ccc(C)cc3)C2)sc2c1CCCC2 (configuration not stated) | ? | 4% | -6% | -14% | 4%
CCCNC(=O)c1ccc(-c2nc(CS(=O)(=O)c3ccc(C)cc3)c(C)o2)cc1 | / | / | -3% | 10% | -1%[46.1 µM]
Cc1ccc(CNc2nc3ccccc3n2C)cc1 | / | -25% | / | / | /
CCc1cccc2c(C(O)(c3c[nH]c4c(CC)cccc34)c3c[nH]c4c(CC)cccc34)c[nH]c12 | / | / | 7% | -11% | /
